# Pf growth 48h – P. falciparum growth inhibition at 48 hours (one generation). P. falciparum luciferase growth in erythrocytes, 48 h. Potency, µM (doses to about 28.7 µM), usual class: inhibitors. 310,000 compounds, 5.9% hits
#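 Compounds are pin-transferred into medium, infected erythrocytes (2% hematocrit, 0.1% parasitemia final) are added, and plates sit one parasite generation at 37 C in 5% CO2. Detection reagent is then added and luminescence measured.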
# Shiga toxin inh – blocks Shiga toxin action in Vero cells; Vero cells, Shiga toxin protein synthesis inhibition reporter; inhibition, % at 38.7 µM; 290,000 compounds, 9.2% hits; in the data active = inhibition mostly above about 28%, no sharp cut-off; inactive = mostly below about 43%
# AMA1-RON2 inh – AMA1-RON2 (P. falciparum) interaction inhibition; AlphaScreen AMA1-biotinylated RON2 peptide binding; Potency, µM (top dose mostly 58.2 µM), actives largely listed as inhibitors; 360,000 compounds, 0.2% hits; also: nearly all actives have a fitted effect of over 45% in size
#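 AMA1 (3D7) with his tag at 25 nM final met compounds first, then biotinylated RON2 peptide at 25 nM; detection used donor plus acceptor beads, 10 µg/mL apiece, read by AlphaScreen after 30 min at room temperature.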
# CHX counter – affects cycloheximide protein synthesis inhibition readout, counter-screen | cell reporter, cycloheximide protein synthesis inhibition counterscreen | max response, % | 300,000 compounds, 12% hits; in the data active = max response mostly above about 13%, no sharp cut-off; inactive = mostly below about 14%; also: read at 38.3 µM for the half of the compounds with a filed dose
# Pf growth 96h – P. falciparum growth inhibition at 96 hours | AID 504834 | Potency, µM (highest dose often 28.7 µM), hits mostly inhibitors | P. falciparum luciferase reporter growth, 96 h | 320,000 compounds, 6.9% hits
#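 Two parasite generations (96 h, 37 C, 5% CO2) of compound exposure in infected erythrocytes (0.05% parasitemia, 2% hematocrit). Luciferase-reporter P. falciparum; decreased luminescence indicates inhibited growth, aimed at apicoplast-acting delayed death.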
# SARS PLpro yeast – blocks SARS-CoV papain-like protease in a yeast assay | 330,000 compounds, 0.19% hits | AID 485353 | S. cerevisiae expressing SARS-CoV PLpro, growth rescue | Potency, µM (titrated, usually from 32.9 µM), most hits filed as activators; calls by dose curve; also: nearly all actives have a fitted effect of over 55% in size
# Hits are given with their value; – = inactive; ? = inconclusive; · = not tested or not shown; [ ] = dose if it differs, or a comment. The list is not random: actives were taken first. Their share in the collection is about 19%. Unless noted, calls follow the shape of the dose curve; as a rule, active = well fitted curve in the direction sought with a large enough effect; inconclusive = small, poorly fitted or top-dose-only effect, or another doubt; inactive = no such curve, though single readings can be large; an effect the other way counts as inactive or inconclusive.
SMILES,Pf growth 48h,Shiga toxin inh,AMA1-RON2 inh,CHX counter,Pf growth 96h,SARS PLpro yeast
O=C(COC(=O)c1ccccc1Nc1ccc(SC(F)F)cc1)NCc1ccco1,?,63,–,33,?,–
Cc1ccc(CNc2ccc(N3CCOCC3)cc2)s1,–,93,–,48,–,–
COc1ccc(-n2nc(C(=O)NCC(=O)N3CC(C)CC(C)C3)c3ccccc3c2=O)c(OC)c1 (configuration not stated),2.1µM,–,–,–,–,–
COc1ccc(C(=O)NC(=S)NCCO)cc1Br,–,–,–,16,–,–
COc1ccc(C(CNC(=O)Cc2ccc(Cl)c(Cl)c2)N2CCCCC2)cc1 (configuration not stated),?,–,–,–,2.08µM,–
c1cnc2nc3c4ccccc4c4ccccc4c3nc2c1,·,·,–,·,·,·
CCN(CC)S(=O)(=O)c1ccc2c(c1)c(=O)c(C(=O)NCc1ccc3c(c1)OCO3)cn2C,–,–,·,–,–,–
CCOC(=O)CN(Cc1sccc1C)C(=O)Nc1cccc(OC)c1,–,48.2,–,12.0,–,–
CCOC(=O)Cc1csc(NC(=O)c2cccc([N+](=O)[O-])c2)n1,–,–,–,–,–,–
Cc1c(Cl)cccc1NC(=O)CN1C(=O)CSc2ncccc21,·,–,·,–,?,–
Cc1cccc(C)c1NC(=O)C(c1ccccc1)n1c(=O)c(-c2ccco2)nc2ccccc21 (configuration not stated),·,·,–,·,·,·
Cn1c(=O)c2c(nc(NCCCO)n2CCc2ccccc2)n(C)c1=O,–,–,–,–,–,–
CCOc1ccc(OCCC(=O)OCC(=O)NCc2ccccc2)cc1,–,–,–,–,–,–
O=C(c1ccc(Cl)cc1)C(CN1CCCCC1)c1ccccc1 (configuration not stated),–[0.00184 µM],–,–,–,–,–
CCCCCCCc1c(O)nc(SCC(=O)O)[nH]c1=O,–,–,–,–,–,–
CCCNC(=O)Nc1nc(CC(=O)OCC)cs1,–,–,–,–,–,–
CCOC(=O)c1c(-c2ccc(OC)cc2)csc1NC(=O)CSc1ncnc2sccc12,?,–,–,–,5.2µM,–
COC(=O)C1=C(c2ccc(F)cc2OCc2ccccc2)C[C@@H]2CC[C@H]1N2C(=O)NCc1ccccc1C(F)(F)F,5.2µM,·,–,·,?,–
CC1CCCCN1C(=O)/C=C/c1ccccc1[N+](=O)[O-] (configuration not stated),–,–,–,20,–,–
CCC[N+]12CCC(CC1)C(C(O)(c1ccccc1)c1ccccc1)C2 (configuration not stated),?,–,–,–,5.22µM,–
O=C(Cc1ccc(-n2cccc2)cc1)NC1CCCCCC1,–,–,–,–,15µM,–
CCOCCCNCc1ccc(Cl)cc1,–,–,–[2.32 µM],–,–,–
COc1cccc(CN2CCC2(C)C(=O)Nc2ccc3c(c2)OCO3)c1F (configuration not stated),·,·,–,·,·,·
COc1cc(NC(=O)CN2C(=O)C(=O)N(C3CCCC3)C2=O)cc(OC)c1,–,·,–,·,–,–
CCOc1ccc(NC(=O)CCN2CCN(S(=O)(=O)c3ccc(Cl)cc3)CC2)cc1,·,–,–,–,?,–
O=C(COC(=O)c1ccccc1C(=O)c1ccccc1)Nc1ccc(SC(F)F)cc1,–,–,–[11.6 µM],20,–,–
Cc1ccccc1OCCCC(=O)NC1CCCCC1,–,·,–,13,–,–
COCc1cc(S(=O)c2ccc(Cl)cc2)nc(C)n1 (configuration not stated),–,–,–,16,–,–
COc1ccc(C2C=C(c3ccc(Cl)cc3)Nc3nc(NC(C)=O)nn32)cc1 (configuration not stated),?,–,·,–,–,–
CCOc1ccc(NC(=O)CCC(=O)NNC(=O)Nc2ccc(Cl)cc2)cc1,–,–,–,–,–,–

# Source: PubChem BioAssay (National Center for Advancing Translational Sciences (NCATS))
